Source: PubChem BioAssay (National Center for Advancing Translational Sciences (NCATS))
Only some compounds are listed: those with a hit (about 8.5% of all), similar ones and a draw of the others.
Coupling enz: qHTS Assay for Inhibitors of Fructose-1,6-bisphosphate Aldolase from Giardia Lamblia: Coupling assay counterscreen; coupling enzyme system counterscreen, AmpLite Red fluorescence; activity change, negative = inhibition, % at 58.2 µM, hits read low; 290,000 compounds, 0.67% hits; in the data active means activity change below about -30%
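First, compound is pin-transferred into glyceraldehyde-3-phosphate coupling-enzyme reagent at 57.5 uM final and held 10 min at RT. Next, substrate, coupling system and AmpLite Red are added. After 20 min RT, fluorescence (525/598 nm) is read.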
NPSR antag: qHTS Assay for Antagonists of the Neuropeptide S Receptor: cAMP Signal Transduction; Q6W5P4; CHO-NPSR cells, cAMP TR-FRET, antagonist mode; Potency, µM (top dose mostly 38.3 µM), inactives show top-dose activity change, negative = inhibition, hits mostly inhibitors; 220,000 compounds, 1% hits; AID 1461, 2008; further: potency means the concentration at half of the fitted maximal effect; nearly all actives have a fitted effect of over 50% in size
Target sequence (Q6W5P4 whole entry, looked up): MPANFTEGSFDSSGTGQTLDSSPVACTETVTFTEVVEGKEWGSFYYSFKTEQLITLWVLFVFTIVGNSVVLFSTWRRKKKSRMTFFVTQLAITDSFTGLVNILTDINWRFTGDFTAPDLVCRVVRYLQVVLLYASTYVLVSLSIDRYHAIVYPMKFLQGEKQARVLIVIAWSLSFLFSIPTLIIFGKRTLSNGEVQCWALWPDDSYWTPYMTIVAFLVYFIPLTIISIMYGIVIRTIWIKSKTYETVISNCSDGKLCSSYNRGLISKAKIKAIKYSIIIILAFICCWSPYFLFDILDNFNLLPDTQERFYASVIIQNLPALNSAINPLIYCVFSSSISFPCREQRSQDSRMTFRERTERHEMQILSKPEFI
Sfp inh: qHTS Assay for Inhibitors of Bacillus subtilis Sfp phosphopantetheinyl transferase (PPTase); 4'-phosphopantetheinyl transferase ffp (Bacillus subtilis), Q9F4F7; Biochemical Sfp PPTase activity, qHTS; Potency, µM, inactives show largest response in the series, negative = inhibition, most hits filed as inhibitors; 310,000 compounds, 3.5% hits; AID 1490, 2009;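 further: the enzyme is Sfp with the accession as filed and its product quenches rhodamine fluorescence; potency means the concentration at half of the fitted maximal effect; 0% = enzyme reaction without inhibitor and -100% = no enzyme wells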
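Buffer: 50 mM Hepes-Na pH 7.6, 10 mM MgCl2, 0.01% Nonidet P-40, 0.01% BSA. Enzyme 15 nM, pre-exposed to compound 15 min; substrates then added and fluorescence change tracked over 30 min.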
ALDH1A1 block: qHTS Assay for Inhibitors of Aldehyde Dehydrogenase 1 (ALDH1A1). Aldehyde dehydrogenase 1A1 (Homo sapiens), P00352. Purified ALDH1A1, NADH fluorescence, propionaldehyde substrate. Potency, µM (series often up to 75.3 µM), for the others: at the highest dose activity, negative = inhibition, actives largely listed as inhibitors. 220,000 compounds, 7.3% hits; active means well fitted inhibition curve with a large enough effect, not every such curve was filed as active; inconclusive means small, poorly fitted or top-dose-only effect, or another doubt; inactive means no such curve, though single readings can be large or run the other way;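 further: potency means the concentration at half of the fitted maximal effect; plate controls were no enzyme wells and a reference inhibitor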
GoLoco inh red: qHTS Assay for Inhibitors of RGS12 GoLoco Motif Activity (Red Fluorophore); Guanine nucleotide-binding protein G(i) subunit alpha-1 (Homo sapiens), P63096; AID 880, 2007; 230,000 compounds, 0.44% hits; Gai1:RGS12 GoLoco peptide FP, rhodamine, 10 min; Potency, µM (series often up to 61.6 µM), without a hit: at the highest dose activity, negative = inhibition, actives largely listed as inhibitors; active means well fitted inhibition curve with a large enough effect, not every such curve was filed as active; inactive means no such curve, though single readings can be large or run the other way; further: potency means the concentration at half of the fitted maximal effect; nearly all actives have a fitted effect of over 30% in size
JMJD2E inh: qHTS Assay for Inhibitors of Human Jumonji Domain Containing 2E (JMJD2E) | Lysine-specific demethylase 4E (Homo sapiens), B2RXH2 | JMJD2E catalytic domain, FDH-coupled NADH fluorescence (FDH is formaldehyde dehydrogenase) | Potency, µM (titrated, usually from 57.1 µM), for the others: at the highest dose activity change, negative = inhibition, actives largely listed as inhibitors | 230,000 compounds, 1.6% hits | AID 2147, 2009; active means well fitted inhibition curve with a large enough effect, not every such curve was filed as active; inconclusive means small, poorly fitted or top-dose-only effect, or another doubt; inactive means no such curve, though single readings can be large or run the other way;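 further: potency means the concentration at half of the fitted maximal effect; 0% = wells with enzyme and -100% = buffer wells without enzyme; nearly all actives have a fitted effect of over 50% in size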
Target sequence (B2RXH2 1-337 limits assumed): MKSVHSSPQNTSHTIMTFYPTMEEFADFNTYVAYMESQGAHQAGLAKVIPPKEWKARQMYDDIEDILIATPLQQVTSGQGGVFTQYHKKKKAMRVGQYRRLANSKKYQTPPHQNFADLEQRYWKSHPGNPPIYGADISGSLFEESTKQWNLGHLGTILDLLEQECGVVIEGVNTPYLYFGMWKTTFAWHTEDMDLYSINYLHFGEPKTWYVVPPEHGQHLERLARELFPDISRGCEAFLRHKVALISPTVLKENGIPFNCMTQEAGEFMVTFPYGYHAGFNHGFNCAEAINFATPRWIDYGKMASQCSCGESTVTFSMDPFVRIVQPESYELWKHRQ
* hit, by the source's call; ? = inconclusive; . = no result given; [ ] = remark or other dose. Unless noted, the call rests on the fitted dose curve; in most records, active means well fitted curve in the direction sought with a large enough effect; inconclusive means small, poorly fitted or top-dose-only effect, or another doubt; inactive means no such curve, though single readings can be large; an effect the other way counts as inactive or inconclusive. Unless noted, on the % scale 0 is the no-effect control and ±100 the full control effect.

SMILES | Coupling enz | NPSR antag | Sfp inh | ALDH1A1 block | GoLoco inh red | JMJD2E inh
Brc1ccc(CNc2ccc3ncccc3c2)cc1 | -9 | . | -11% | . | . | .
CC(=O)NC(=S)Nc1ccc([N+](=O)[O-])cc1C | 3 | 13% | -7% | -15% | 18% | 7%
Fc1cccc(/C=C2\CCCC3=C2NC(=S)NC3c2cccc(F)c2)c1 (configuration not stated) | 0 | ? | ? | 0.79µM* | 7% | -7%
COc1ccccc1C(=O)N/C(=C/c1ccco1)C(=O)Nc1cccc(C(=O)O)c1 | 3 | . | 50µM* | . | . | .
O=C(NCc1cccnc1)c1cc(S(=O)(=O)N2CCCCC2)ccc1Cl | 4 | 7%[46.1 µM] | -5% | 20µM* | -5% | -2%
O=c1cnc2cc([N+](=O)[O-])ccc2[nH]1 | 7 | -5% | 5% | ? | 6% | -27%
Cc1cc(C)nc(NC(N)=NCCc2c[nH]c3ccccc23)n1 | -2 | 29% | 1% | 6% | 12% | -2%
C[C@](N)(C(=O)O)c1ccc(-c2nn[nH]n2)cc1 | -5 | . | 28µM* | 16µM* | -10% | -26%
COc1ccc(OC)c(NC(=O)c2cccc(NC(=O)c3ccccc3)c2)c1 | 1 | . | 7% | . | . | .
CN1CCc2ccc3c4c2[C@]1(C)Cc1cccc(c1-4)OCO3 | -18 | . | ? | . | . | .
O=C(CSc1nc2ccccc2[nH]1)Nc1nc(-c2ccc(Br)cc2)cs1 | -3 | -14% | 24% | 13% | 5% | -3%
CC1Cc2ccccc2N1C(=O)COC(=O)c1ccc(O)cc1 (configuration not stated) | -1 | -52% | -14% | . | 43% | 1%
CCOC(=O)c1[nH]c(=O)[nH]c1CNc1ccccc1C#N | 0 | . | 22% | . | . | .
CC(C)CC(NC(N)=O)C(=O)Nc1ccc(Oc2ccccc2)cc1 (configuration not stated) | 2 | 17% | -11% | -3% | 1% | -5%
CC(C)(C)NC(=O)c1oc2ccccc2c1COc1ccccc1 | -4 | -24% | 0% | 1% | -8% | 2%
O=C(CN1C(=O)/C(=C\c2ccco2)SC1=S)Nc1ccc(O)cc1C(=O)O | . | . | 56µM* | . | . | .
COc1cccc(=O)c2c(C)n(CC(=O)c3ccccc3)c(C)c12 | -24 | -19% | 45µM* | ? | 40% | -11%
CC(/C=N/NC(=S)Nc1cccc(S(=O)(=O)N(C)C)c1)c1ccccc1 (configuration not stated) | 1 | -4% | 89µM* | 7.9µM* | -5% | -4%
Cc1c(C(=O)N2CCCCCC2)nnn1-c1nonc1N | . | -15%[46.1 µM] | 6% | 11µM* | 15% | -2%
O=C(NC(=S)Nc1nc(-c2ccccc2)cs1)c1cncc(Br)c1 | 3 | -20%[46.1 µM] | 5% | 1% | 8% | 8%
O=C(NC(=S)Nn1cnnc1)c1ccc(F)cc1Cl | 0 | . | 50µM* | . | . | .
CCN(CC)S(=O)(=O)c1ccc2oc(C(=O)N3CCCCCC3)c(C)c2c1 | 0 | ? | -11% | 13µM* | 9% | -1%
CN(C)/C=N/C1=C(C#N)C(c2cccs2)c2ccc3ccccc3c2O1 (configuration not stated) | -17 | 46% | -2% | 0.32µM* | 13% | ?
Cc1ccc(OCc2nnc(SCC(=O)c3ccccc3)n2Cc2ccco2)cc1 | -1 | ? | -29% | ? | 4% | -10%
O=C(/C=C/c1ccco1)N1CCN(S(=O)(=O)c2ccc(F)c(F)c2F)CC1 | 5 | 16% | 40µM* | ? | -2% | 7%
SMILES | Coupling enz | NPSR antag | Sfp inh | ALDH1A1 block | GoLoco inh red | JMJD2E inh
S=c1nc[nH]c2c1ncn2Cc1ccco1 | . | . | . | -1%[13.5 µM] | -9%[14.2 µM] | .
CC(=O)c1cccc(NC(=O)/C(=C/c2ccco2)NC(=O)c2ccco2)c1 | . | . | 8% | . | . | .
CC1CN(C(=O)COC(=O)c2ccc(NC(=O)CC#N)cc2)CC(C)O1 (configuration not stated) | -2 | 7% | 16% | 6.3µM* | 21% | -10%
Cc1cc(-c2ccccc2)nc(SCc2ccc(C(=O)O)cc2)n1 | 12 | . | 8% | . | . | .
CCC(C)c1ccc(NC(=O)CSc2nncn2N)cc1 (configuration not stated) | 0 | 1%[46.1 µM] | 8% | ? | 8% | 1%
COc1cc([N+](=O)[O-])ccc1NC(=S)NCc1ccccn1 | 0 | -4% | 11% | 18µM* | 1% | 3%
COc1ccc(CNC(=O)COc2ccc(Br)c(C)c2)cc1 | -8 | . | 4% | . | . | .
O=[N+]([O-])c1ccc(/C=C2\CCC(C3=CCCC3)=C2N2CCOCC2)cc1 | 4 | -19% | ? | 14µM* | -9% | ?
COc1ccc(C(=O)CCNc2ccc(C)c(Cl)c2)cc1 | 3 | 7% | 12% | 3.2µM* | 2% | -5%
COCCNC(=O)[C@@H]1CCCN1C(=O)C1CCN(S(=O)(=O)c2ccc(C)cc2)CC1 | 4 | . | 20% | . | . | .
CCN(CC(=O)c1c(N)n(C)c(=O)n(C)c1=O)c1cccc2ccccc12 | -43* | -17% | ? | ? | -3% | ?
N#Cc1c(NC(=O)c2ccccc2)sc2c1CCCCC2 | -4 | -24%[46.1 µM] | 1% | ? | 12% | ?
Cc1c(OCC(=O)N2CCC(C(=O)NCCCC(=O)O)CC2)ccc2c1oc(=O)c1ccccc12 | -1 | . | 17% | . | . | .
Cc1cc(N)n(-c2ncnc3scc(-c4ccc(Cl)cc4)c23)n1 | -4 | -4%[46.1 µM] | -13% | ? | 2% | -2%
COc1ccc2c3c([nH]c2c1)C(C)N(CCC(=O)NN)CC3 (configuration not stated) | -1 | . | 15% | . | . | .
CCc1cc(-c2n[nH]c(=S)n2C(C)c2ccccc2)cs1 (configuration not stated) | -4 | -8%[46.1 µM] | -19% | 0.56µM* | -5% | 7%
